Compound activity as filed in PubChem BioAssay.
Shown are actives, neighbours in structure and some others; about 1.8% of the full set was active somewhere.
LYPLA1 counter: blocks human lysophospholipase 1, a PME1 counter-screen; O75608; recombinant LYPLA1, FP-Rh probe fluorescence polarization; inhibition, % at 5.9 µM; hit rate 0.16% among 320,000; AID 2174;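 active = inhibition above the mean of all tested compounds plus 3 SD, set per campaign, cut at about 14% in these data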;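 note: inhibitors block serine hydrolase probe labeling of LYPLA1 so polarization falls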
Target sequence (O75608 whole entry, looked up): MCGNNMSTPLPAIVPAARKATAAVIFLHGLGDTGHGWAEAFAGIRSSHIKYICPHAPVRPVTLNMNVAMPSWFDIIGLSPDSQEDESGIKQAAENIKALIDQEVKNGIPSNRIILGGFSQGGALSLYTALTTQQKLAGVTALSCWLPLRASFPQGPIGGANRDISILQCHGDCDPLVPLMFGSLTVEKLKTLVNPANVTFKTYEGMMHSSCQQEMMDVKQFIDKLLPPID
LYPLA2 counter: blocks human lysophospholipase 2, a PME1 counter-screen; O95372; recombinant LYPLA2, FP-Rh probe fluorescence polarization; inhibition, % at 5.9 µM; hit rate 0.38% among 320,000; AID 2177;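 active = inhibition above the screen-wide mean plus 3 SD, limit set per campaign, cut at about 26% in these data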
Target sequence (O95372 whole entry, looked up): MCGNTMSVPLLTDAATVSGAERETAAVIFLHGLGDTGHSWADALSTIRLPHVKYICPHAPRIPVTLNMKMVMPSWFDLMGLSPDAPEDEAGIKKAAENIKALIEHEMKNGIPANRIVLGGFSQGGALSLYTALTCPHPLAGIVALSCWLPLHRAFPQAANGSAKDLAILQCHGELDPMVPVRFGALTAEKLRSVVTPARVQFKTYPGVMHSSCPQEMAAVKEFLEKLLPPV
PAD4 FP inh: blocks human protein arginine deiminase 4. Q9UM07. recombinant PAD4, RCA probe fluorescence polarization. inhibition, % at 6.36 µM. hit rate 0.41% among 330,000. AID 485272;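 active = percent inhibition above a cutoff equal to the mean of all tested compounds plus 3 SD, cut at about 15% in these data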
PME-1 inh: PME-1 (human) inhibition | recombinant PME-1, FP-Rh probe fluorescence polarization | hit rate 0.53% among 320,000 | inhibition, % at 5.9 µM | AID 2130;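 active = inhibition above the campaign mean of all compounds plus 3 SD, cut at about 26% in these data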;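 note: competitive labeling of PME-1 active site by serine hydrolase directed probe; inhibitors block probe labeling so polarization falls and inhibition rises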
GSTO1 inh: GSTO1 inhibition, counter-screen for RBBP9 inhibitors; inhibition, % at 5.96 µM; recombinant GSTO1, activity-based probe fluorescence polarization; AID 1974; hit rate 1.1% among 300,000;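 active = inhibition above the campaign mean inhibition plus 3 SD, cut at about 35% in these data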
Fam108B counter: counter-screen for RBBP9 inhibitors: inhibitors of mouse Fam108B; recombinant Fam108B, FP-Rh probe fluorescence polarization; inhibition, % at 9.51 µM; hit rate 0.33% among 300,000;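 active = inhibition above the screen mean inhibition plus 3 SD, computed separately per campaign, cut at about 18% in these data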;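 note: inhibitors lower polarization as less probe binds the enzyme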
Each line names hits and unclear results; the compound was inactive in the other large screens.

C/C(=N\NC(=O)c1ccc(N/N=C(\C)c2ccc(O)cc2)cc1)c1ccc(O)cc1	PME-1 inh 28
COc1ccccc1Nc1nc(Cl)c(C=O)s1	GSTO1 inh 47.0
CC(C)CN=C(NS(=O)(=O)c1ccccc1)C(Cl)(Cl)Cl	GSTO1 inh 78
CCC(C)NC(=O)CNC(=O)c1nn(-c2ccc(OC)c(Cl)c2)c(=O)c2ccccc12 (stereo not drawn)	none
CCOC(=O)Cc1csc(NC(=O)c2sc3nc4cc(C)ccc4cc3c2N)n1	PME-1 inh 46
CCCCOC(=O)C1=C(N)N2C(=O)C(C)SC2=C(C(=O)OCC)C1c1ccc(O)c(OC)c1 (stereo not drawn)	none
COc1ccc(O)c(/C=N/Nc2nc(C)cc(-c3ccccc3)n2)c1	PME-1 inh 36.2
Cc1ccc(S(=O)(=O)N2CCC(C(=O)C3C(=O)CC(C)(C)CC3=O)CC2)cc1	none
O=C(CCSc1ccccc1)Nc1ccc(S(=O)(=O)N2CCOCC2)cc1	none
Nc1c(C(=O)Nc2ccc(F)cc2)sc2nc(-c3ccco3)ccc12	PME-1 inh 58
O=C(Nc1ccc(Br)c2ccccc12)c1ccc2ccccc2c1O	Fam108B counter 39
O=C(c1ccccc1F)N1CCN(Cc2nc3sc4c(c3c(=O)[nH]2)CCCC4)CC1	PME-1 inh 27
O=S(=O)(c1ccc(NC(=S)N2CCN(c3ccc(O)cc3)CC2)cc1)N1CCOCC1	LYPLA2 counter 35
Cc1ccc(-n2c(Cc3cccn3C)nnc2SCC(=O)NCc2ccc3c(c2)OCO3)cc1	none
O=C(/C=C/c1ccc([N+](=O)[O-])s1)N1CCCCC1	GSTO1 inh 35
CCCc1cc(C(=O)Nc2cccc(C(C)=O)c2)no1	GSTO1 inh 36
CCOc1cc(N2CCOCC2)c(OCC)cc1NC(=O)COC(=O)CCn1c(C)csc1=O	none
CCN1CCN(C(=O)c2nn(C)c3c2CS(=O)(=O)c2ccccc2-3)CC1	none
COc1cc(C=O)ccc1OCc1ccc(Cl)nc1	none
O=C(NC(=S)NCc1cccnc1)c1cc(Br)ccc1Cl	none
Cc1cccc(N(CC(=O)NC2CCCCC2)C(=O)c2csnn2)c1	none
CC(C)c1ccc(NS(=O)(=O)c2ccc3[nH]cc(C(=O)N4CCC(C(N)=O)CC4)c(=O)c3c2)cc1	GSTO1 inh 55
COc1ccc(CNC(=O)c2ccccc2SCC(=O)N2CCCC2)cc1OC	none
Cc1ccc(S(=O)(=O)CCC(=O)NCCN2C(=O)S/C(=C\c3ccccc3)C2=O)cc1	PME-1 inh 35
Cc1cc2nc3c(=O)n(CCc4ccccc4)c(=O)[nH]c3nc2cc1N	PME-1 inh 54, GSTO1 inh 37
Cc1c(C(=O)O)cccc1-c1ccc(/C=C2\SC(=O)NC2=O)o1	GSTO1 inh 35
Cc1cccc(C2Nc3cccc4cccc(c34)N2)c1	GSTO1 inh 37
CCC1(C)Cc2c(sc3nc(NN)n(C)c(=O)c23)CO1 (stereo not drawn)	PME-1 inh 37
COc1ccc(-c2cc(-c3ccc(Cl)cc3)n[nH]2)c(O)c1	PME-1 inh 41.9
CCC(Sc1nc2ccccc2o1)C(=O)Nc1nnc(C)s1 (stereo not drawn)	GSTO1 inh 44
O=C(Cc1cnn(-c2ccccc2)c1)c1ccc(O)c(O)c1O	GSTO1 inh 50
O=C(CN1CCCC1)Nc1cc(C(F)(F)F)ccc1Cl	none
CC1=C(C#N)C(=O)N(C2CCS(=O)(=O)C2)C(=O)/C1=C\c1ccc(C)o1 (stereo not drawn)	GSTO1 inh 35.8
Cc1ccc(OCC(O)CN2C(=O)NC(C)(C)C2=O)c(C)c1 (stereo not drawn)	none
CCc1cc2c(-c3ccccc3)cc(=O)oc2cc1OCC(=O)NCC1CCC(C(=O)O)CC1 (stereo not drawn)	none
Cc1ccc(C(=O)O)cc1NC(=O)CSc1nnc(-c2ccccc2F)n1C1CCCCC1	none (no result: LYPLA1 counter, LYPLA2 counter, PME-1 inh, GSTO1 inh, Fam108B counter)
COc1ccccc1NC(=O)Cn1cc(C(=O)C2CC2)c2ccccc21	none
CC1CCN(C2=C(NS(=O)(=O)c3ccccc3)C(=O)c3ccccc3C2=O)CC1	GSTO1 inh 35
CCN(CC(=O)Nc1c(F)cccc1F)C(=O)CCc1ccc(OC)cc1	PME-1 inh 41
Nc1ccc2nc3c(=O)n(CCc4ccccc4)c(=O)[nH]c3nc2c1	PME-1 inh 39
